Consider 18 compounds from PubChem BioAssay (EPA / NIEHS).

Structures are written as SMILES. Records with an inconclusive call do not appear. Calls of active or inactive are those of the source. Rule for the calls: active = hit-call score of the fitted dose curve at least 0.9, where 1 is the maximum; inconclusive = response in the unintended direction; inactive = score below 0.9.

rat Androgen Receptor (AR), Ar (gene 24208), sequence (P15207 whole entry, looked up): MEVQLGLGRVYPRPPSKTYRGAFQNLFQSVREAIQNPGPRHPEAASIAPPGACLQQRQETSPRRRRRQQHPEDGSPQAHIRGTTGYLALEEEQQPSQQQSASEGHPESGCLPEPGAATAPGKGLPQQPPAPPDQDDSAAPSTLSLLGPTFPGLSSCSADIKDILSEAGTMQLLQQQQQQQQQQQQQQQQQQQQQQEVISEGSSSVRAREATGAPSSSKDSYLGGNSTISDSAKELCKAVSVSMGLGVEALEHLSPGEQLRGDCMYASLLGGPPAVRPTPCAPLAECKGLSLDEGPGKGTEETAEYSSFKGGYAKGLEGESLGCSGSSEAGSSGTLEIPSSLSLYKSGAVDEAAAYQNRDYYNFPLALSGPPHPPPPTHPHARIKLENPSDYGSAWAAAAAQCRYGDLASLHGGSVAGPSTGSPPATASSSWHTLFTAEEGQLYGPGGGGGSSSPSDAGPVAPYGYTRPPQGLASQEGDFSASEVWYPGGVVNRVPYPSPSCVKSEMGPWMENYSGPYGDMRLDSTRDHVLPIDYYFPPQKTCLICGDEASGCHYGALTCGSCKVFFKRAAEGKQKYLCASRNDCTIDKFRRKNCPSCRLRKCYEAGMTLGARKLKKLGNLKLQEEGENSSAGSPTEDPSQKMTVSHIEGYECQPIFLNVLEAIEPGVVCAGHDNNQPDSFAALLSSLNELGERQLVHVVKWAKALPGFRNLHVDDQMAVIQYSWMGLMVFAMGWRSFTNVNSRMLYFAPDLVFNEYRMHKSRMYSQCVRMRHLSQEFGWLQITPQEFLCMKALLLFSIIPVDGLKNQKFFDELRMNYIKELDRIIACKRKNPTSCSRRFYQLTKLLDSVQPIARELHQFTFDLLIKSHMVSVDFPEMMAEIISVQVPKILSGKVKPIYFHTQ

One experiment concerns the target rat Androgen Receptor (AR), Ar (gene 24208) (UniProt P15207). The experiment can be described thus: NVS_NR_rAR: NovaScreen (NVS) Nuclear Receptor Binding Assay for rat Androgen Receptor (AR) (AID 2283366). In outline:
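Actives from a duplicate single-concentration (25 uM) primary run went on to concentration series. Displacement of radioligand was counted by filtration and scintillation, 18 h post-dose, using prostate extracts from testosterone-pretreated rats, with DMSO as baseline.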
`Cc1c(C)c2c(c(C)c1O)CCC(C)(COc1ccc(CC3SC(=O)NC3=O)cc1)O2` (configuration not stated): the call was inactive. Consider `CCN(CC)CCOc1ccc(C(=C(Cl)c2ccccc2)c2ccccc2)cc1`, for which the AC50 is 2.68 µM (active) [middle of 4 runs]. For `Cc1ccc(-c2cc(C(F)(F)F)nn2-c2ccc(S(N)(=O)=O)cc2)cc1`, the outcome was inactive.

Consider `O=C1OC(c2ccc(O)cc2)(c2ccc(O)cc2)c2ccccc21`, for which the AC50 was 6.69 µM (active).

The next experiment deals with guinea pig Sigma Receptor, Non-selective Binding, SIGMAR1 (gene 100135589) (UniProt Q60492). The experiment can be described thus: NVS_OR_gSIGMA_NonSelective: NovaScreen (NVS) Nuclear Receptor Binding Assay for guinea pig Sigma Receptor, Non-selective Binding (AID 2283367). In outline: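 Guinea pig brain membrane sigma sites were labelled with a radioligand, and bound radioactivity was counted after filtration 1 h post-dose. Compounds were screened at 25 uM in duplicate, then retested as concentration series when active.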
guinea pig Sigma Receptor, Non-selective Binding, SIGMAR1 (gene 100135589), sequence (Q60492 whole entry, looked up): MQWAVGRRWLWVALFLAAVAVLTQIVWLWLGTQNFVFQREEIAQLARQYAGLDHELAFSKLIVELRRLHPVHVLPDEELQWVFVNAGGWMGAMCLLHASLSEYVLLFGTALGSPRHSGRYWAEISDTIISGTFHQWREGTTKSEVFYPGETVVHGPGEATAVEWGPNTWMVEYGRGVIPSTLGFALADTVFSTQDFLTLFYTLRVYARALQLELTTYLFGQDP
Consider `Cc1c(C)c2c(c(C)c1O)CCC(C)(COc1ccc(CC3SC(=O)NC3=O)cc1)O2` (configuration not stated), for which the AC50 was 35 µM (active).

For the compound `CCN(CC)CCOc1ccc(C(=C(Cl)c2ccccc2)c2ccccc2)cc1`, the AC50 was 2.13 µM (active). `CCC(C)N(C)C(=O)c1cc2ccccc2c(-c2ccccc2Cl)n1` (configuration not stated): the concentration at half-maximal activity (AC50) was 6.44 µM (active).

`Cn1cnc2c1c(=O)[nH]c(=O)n2C`: the result was inactive.

Regarding `CCCCCCCCCC[N+](C)(C)[O-]`, the AC50 is 3.09 µM (active).

For the compound `CN(C)CCCN1c2ccccc2Sc2ccc(Cl)cc21`, the AC50 is 2.11 µM (active). On to `Cc1cc(SC2=C(O)C[C@@](CCc3ccc(N)cc3)(C(C)C)OC2=O)c(C(C)(C)C)cc1CO`, for which the compound was called inactive. `CO[C@@H]1COCC[C@@H]1N[C@@H]1CC[C@@](C(=O)N2CCc3ncc(C(F)(F)F)cc3C2)(C(C)C)C1`: the AC50 was 1.94 µM (active). On the same count and under the same terms, as for `CCc1nc(N)nc(N)c1-c1ccc(Cl)cc1`, the figure is 2.45 µM (active); as for `COc1ccc(OC(F)(F)F)cc1CN[C@H]1CCCN[C@H]1c1ccccc1`, 15.8 µM (active). For `NC(=Nc1ccccc1)Nc1ccccc1`, the concentration at half-maximal activity (AC50) is 0.646 µM (active). As to `CSc1ccc(Oc2ccc(S(N)(=O)=O)cc2CN(C)C)cc1C`, the half-maximal activity concentration (AC50) is 12.8 µM (active).

A further experiment concerns guinea pig Dopamine Transporter (DAT), gene 100714898. As to the kind of experiment: NVS_TR_gDAT: NovaScreen (NVS) Transporter Assay for guinea pig Dopamine Transporter (DAT) (AID 2283369).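 Note: active compounds lower bound radioligand signal relative to DMSO.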 In outline:
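Radioligand displacement on membranes from guinea pig striatum, 2 h exposure, bound label counted by filtration and scintillation. Tested at 25 uM in duplicate, then actives in concentration series to 50 uM; DMSO as negative control.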
`CCN(CC)CCOc1ccc(C(=C(Cl)c2ccccc2)c2ccccc2)cc1`: the AC50 was 3.83 µM (active). The same measure, in the same setting: as for `CN(C)C(=O)NC1(c2ccccc2)CCN(CCC[C@]2(c3ccc(Cl)c(Cl)c3)CCCN(C(=O)c3ccccc3)C2)CC1`, the figure is 0.596 µM (active).

For the compound `CC(COCC(C)OC(=O)c1ccccc1)OC(=O)c1ccccc1` (configuration not stated), the result was inactive.

Regarding `CCCCC(CC)COP(=O)(OCC(CC)CCCC)OCC(CC)CCCC` (configuration not stated), the compound was classed as inactive. Consider `O=C(N[C@@H](c1ccccc1)[C@@H]1CCCCN1)c1cccc(C(F)(F)F)c1Cl`, for which the AC50 is 25 µM (active). Consider `Cn1cnc2c1c(=O)[nH]c(=O)n2C`, for which the AC50 was 10.5 µM (active). For the compound `CN(C)CCCN1c2ccccc2Sc2ccc(Cl)cc21`, the AC50 was 8.84 µM (active). On to `Cc1cc(SC2=C(O)C[C@@](CCc3ccc(N)cc3)(C(C)C)OC2=O)c(C(C)(C)C)cc1CO`, for which the call was inactive. With `CCc1nc(N)nc(N)c1-c1ccc(Cl)cc1`, the AC50 is 1.18 µM (active). As for `COc1ccc(OC(F)(F)F)cc1CN[C@H]1CCCN[C@H]1c1ccccc1`, the AC50 is 11.9 µM (active). `CSc1ccc(Oc2ccc(S(N)(=O)=O)cc2CN(C)C)cc1C`: the AC50 is 7.61 µM (active).
